L3MBTL1 inh = qHTS Assay for the Inhibitors of L3MBTL1. Lethal(3)malignant brain tumor-like protein 1 (Homo sapiens), Q9Y468. AlphaScreen L3MBTL1–H3K9me1 peptide binding. Potency, µM (top dose mostly 57.1 µM), for inactives: top-dose activity, negative = inhibition, usual class: inhibitors. hit rate 0.66% among 230,000; note: potency is the fitted concentration of half-maximal effect; % is set by controls: 0 for no effect and ±100 for the full control effect; nearly all actives have a fitted effect of over 60% in size
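Displacement of a biotinylated histone H3(1-15) peptide monomethylated at Lys9 (75 nM) from L3MBTL1 (50 nM) was measured by AlphaScreen after a 30 min room-temperature compound incubation; cefsulodin titration served as intraplate control.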
HP1b chromo inh = HTS for Inhibitors of HP1-beta Chromodomain Interactions with Methylated Histone Tails; AlphaScreen HP1-beta / biotin-H3K9me3 peptide binding; Potency, µM (doses to about 114 µM), inactives show top-dose activity change, negative = inhibition, usual class: inhibitors; AID 540317, 2011; hit rate 0.56% among 390,000; Chromobox protein homolog 1 (Homo sapiens), P83916; note: potency is the fitted concentration of half-maximal effect; nearly all actives have a fitted effect of over 70% in size
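HP1-beta protein (50 nM final) preincubated 30 min at room temperature with biotinylated H3(1-18)K9me3 peptide (50 nM) in PBS pH 7.4, 0.01% Tween-20, then compound added for 30 min. AlphaScreen streptavidin donor/nickel chelate acceptor beads (10 ug/mL final), 30 min dark, luminescence read.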
JMJD2A Tudor = qHTS Assay for Inhibitors of JMJD2A-Tudor Domain; AlphaScreen JMJD2A-Tudor / H3K4me3 peptide binding; Potency, µM (highest dose often 114 µM), for the others: at the highest dose activity change, negative = inhibition, usual class: inhibitors; hit rate 4.4% among 390,000; note: potency is the fitted concentration of half-maximal effect; % is set by controls: 0 for no effect and ±100 for the full control effect; nearly all actives have a fitted effect of over 50% in size
PI5P4Ka inh = qHTS for Inhibitors of phosphatidylinositol 5-phosphate 4-kinase (PI5P4K). Phosphatidylinositol 5-phosphate 4-kinase type-2 alpha (Homo sapiens), P48426. PI5P4Kalpha enzyme, ADP-Glo luminescence, 60 min; hits give low values. max response, %. hit rate 1.2% among 330,000; active = max response of -50% or lower; inconclusive = between -30% and -50%; inactive = -30% or higher; note: value at the top dose of about 77 µM; % is set by controls: 0 for no effect and ±100 for the full control effect
Target sequence (P48426 whole entry, looked up): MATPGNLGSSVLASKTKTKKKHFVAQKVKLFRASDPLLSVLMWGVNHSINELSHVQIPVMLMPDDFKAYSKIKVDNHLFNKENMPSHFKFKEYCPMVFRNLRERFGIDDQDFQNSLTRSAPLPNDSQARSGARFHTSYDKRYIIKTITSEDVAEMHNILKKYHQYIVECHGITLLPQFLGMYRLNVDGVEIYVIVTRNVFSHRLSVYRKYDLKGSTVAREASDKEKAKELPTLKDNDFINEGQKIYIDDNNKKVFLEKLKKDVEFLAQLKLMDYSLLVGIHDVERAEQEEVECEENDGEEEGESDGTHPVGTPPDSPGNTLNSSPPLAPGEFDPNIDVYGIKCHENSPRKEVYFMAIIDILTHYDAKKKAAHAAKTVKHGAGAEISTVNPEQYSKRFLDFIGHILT
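ADP-Glo luminescence end-point after a 60 min room-temperature kinase reaction. PI5P4Kalpha and substrate in HEPES pH 7.4 buffer with EGTA, 0.1% CHAPS and 5% DMSO; ATP at 5 microM final.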
BAZ2B inh = qHTS Assay for Inhibitors of BAZ2B. Bromodomain adjacent to zinc finger domain protein 2B (Homo sapiens), Q9UIF8. AlphaScreen BAZ2B-H3K14Ac peptide displacement. Potency, µM (top dose mostly 114 µM), for inactives: at the highest dose activity change, negative = inhibition, actives largely listed as inhibitors. hit rate 4.4% among 360,000; note: potency is the fitted concentration of half-maximal effect; % is set by controls: 0 for no effect and ±100 for the full control effect; nearly all actives have a fitted effect of over 60% in size
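AlphaScreen luminescence quantifies BAZ2B engagement of H3K14Ac peptide; the protein and biotinylated peptide are both at 50 nM final, buffer PBS pH 7.4 with 0.01% Tween-20, all steps at room temperature.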
KDM4E inh = qHTS Assay for Inhibitors of Human Jumonji Domain Containing 2E (JMJD2E); Lysine-specific demethylase 4E (Homo sapiens), B2RXH2; JMJD2E catalytic domain, FDH-coupled NADH fluorescence (FDH is formaldehyde dehydrogenase); Potency, µM (series often up to 57.1 µM), for inactives: at the top dose activity change, negative = inhibition, hits mostly inhibitors; hit rate 1.6% among 230,000; active = well fitted inhibition curve with a large enough effect, not every such curve was filed as active; inconclusive = small, poorly fitted or top-dose-only effect, or another doubt; inactive = no such curve, though single readings can be large or run the other way;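 note: potency is the fitted concentration of half-maximal effect; 0% = wells with enzyme and -100% = buffer wells without enzyme; nearly all actives have a fitted effect of over 50% in size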
Target sequence (B2RXH2 1-337 limits assumed): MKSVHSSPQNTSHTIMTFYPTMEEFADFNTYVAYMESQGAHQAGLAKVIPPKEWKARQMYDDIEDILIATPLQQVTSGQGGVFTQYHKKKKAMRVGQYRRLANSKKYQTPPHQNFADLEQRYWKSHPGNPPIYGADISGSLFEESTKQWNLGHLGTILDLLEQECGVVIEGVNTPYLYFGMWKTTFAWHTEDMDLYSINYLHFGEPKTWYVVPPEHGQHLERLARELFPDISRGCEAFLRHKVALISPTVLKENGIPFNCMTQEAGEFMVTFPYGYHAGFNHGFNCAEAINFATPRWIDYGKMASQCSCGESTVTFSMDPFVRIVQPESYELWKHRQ
Numbers without * were called inactive; ? = inconclusive; · = no result shown; [ ] = remark or other dose. In the library only some 5.7% were active in any assay of this set; here they are far more common. Unless noted, calls come from the whole dose curve; as a rule, active = well fitted inhibition curve with a large enough effect; inconclusive = small, poorly fitted or top-dose-only effect; inactive = no such curve, though single readings can be large or run the other way.

SMILES	L3MBTL1 inh	HP1b chromo inh	JMJD2A Tudor	PI5P4Ka inh	BAZ2B inh	KDM4E inh
COc1ccc2c(C)c(CCC(=O)NCCc3ccc(Cl)cc3)c(=O)oc2c1	·	21.8%	-16.7%	·	-5.0%	·
c1ccc(COc2ccc(OCCCCN3CCCCC3)cc2)cc1	·	-37.9%	7.08µM*	4.2	39.8µM*	?
CCOc1cc(CNc2ccc(O)cc2)cc(Cl)c1OCc1ccccc1	·	35.5µM*	44.7µM*	·	28.2µM*	·
COc1ccc2ccccc2c1/C=N/NC(=O)c1sc(N)c(C#N)c1C	1.6%	30.8%	-10.3%	-76.2*	4.9%	?
Cc1ccccc1NC(=S)NNC(=O)c1cccnc1	2.9%	-2.9%	22.4µM*	-17.6	-1.5%	?
Cc1ccc(N(C(=O)Cc2cccs2)C(C(=O)NC2CCCCC2)c2ccccn2)cc1C (stereo unspecified)	7.2%	23.4%	-14.5%	8.4	3.4%	7.6%
Cc1cc(N2CCN(Cc3cn(C)nc3-c3cccc(Cl)c3)CC2)cc(C)n1	4.7%	-0.3%	-15.1%	14.2	44.7µM*	-0.7%
Nc1cc(-c2ccccc2)ccc1O	-14.1%	-21.9%	?	-9.4	?	?
CCOc1cccc(C(=O)Nc2ccc(N3CCN(S(C)(=O)=O)CC3)cc2)c1	·	30.6%	-25.8%	12.6	-2.3%	6.4%
CCOc1ccc(NC(=O)CC2C(=O)N(c3cccc(C)c3)C(=O)N2CCC2=CCCCC2)cc1 (stereo unspecified)	·	42.8%	?	·	-11.5%	·
Fc1ccc(C[n+]2csc3ccccc32)cc1	-6.5%	14.9%	?	-14.4	56.2µM*	?
Cn1c(=O)[nH]c2nnc(-c3ccc(Cl)c(Cl)c3)nc2c1=O	·	3.4%	?	-10.8	89.1µM*	-11.1%
CCCCCCc1cc2cc(-c3nnc(-c4ccccc4O)o3)c(=O)oc2cc1O	9.7%	29.7%	-5.6%	-29.0	20.7%	?
Cc1ccc(NS(=O)(=O)c2cc(-c3cnc(C4CC4)o3)ccc2C)cc1Cl	·	16.7%	?	·	-34.0%	·
O=C(NC(=S)Nc1ccc2c(c1)OCCO2)c1ccccc1	-5.3%	?	?	·	44.7µM*	-0.7%
Clc1ccc2c(c1)-c1c(cnc3cc(-c4ccccc4)nn13)CO2	·	47.5%	3.0%	·	7.8%	·
O=C(NCc1cccs1)c1ccccc1F	2.5%	43.3%	10.1%	1.6	2.9%	7.6%
Nc1cnn(Cc2ccccc2F)c1	?	?	50.1µM*	-6.5	39.8µM*	-29.5%
Cc1nc2nc(NC(=O)CC(C)C)[nH]n2c(=O)c1Cc1ccccc1	·	21.5%	-9.4%	·	1.3%	·
O=C(COC(=O)c1ccc([N+](=O)[O-])o1)NCc1ccc2c(c1)OCO2	-57.4%	21.9%	-7.0%	-10.6	·	·
Cc1c(NC(=O)C(CC(=O)O)NCc2ccco2)c(=O)n(-c2ccccc2)n1C (stereo unspecified)	0.0%	-7.5%	5.01µM*	2.4	50.1µM*	4.4%
Fc1ccc(/C=N/n2c(-c3cccs3)n[nH]c2=S)cc1	-2.4%	-25.3%	31.6µM*	·	-34.6%	1.7%
COc1ccc(OC)c(Nc2nc(NCCCN(C)C)nc(N)c2[N+](=O)[O-])c1	-11.7%	-21.2%	35.5µM*	-6.9	31.6µM*	3.0%
CCn1c(CCn2c3ccccc3c3ccccc32)n[nH]c1=S	-3.9%	47.0%	-21.5%	7.2	?	?
O=C1ON=C(c2ccccc2)/C1=C/c1ccc(OS(=O)(=O)c2ccccc2)cc1	-11.4%	?	79.4µM*	-69.0*	50.1µM*	?
SMILES	L3MBTL1 inh	HP1b chromo inh	JMJD2A Tudor	PI5P4Ka inh	BAZ2B inh	KDM4E inh
S=C(NCCCN(Cc1ccc(Cl)cc1)c1ccc(-c2ccccc2)cn1)NCCCN(Cc1ccc(Cl)cc1)c1ccc(-c2ccccc2)cn1	·	-6.7%	?	·	·	·
O=C(O)c1ccccc1NS(=O)(=O)c1ccc(NN=Cc2ccc(F)cc2)c([N+](=O)[O-])c1	-28.0%	?	44.7µM*	-57.8*	·	·
CN(C)c1ccc(-c2cc[nH]c(=O)c2N)cc1	·	·	20µM*	·	·	·
Cc1cc(C)c2[nH]c(C(=O)Nc3ccc4c(c3)OCO4)cc2c1	?	-19.9%	56.2µM*	?	50.1µM*	-5.7%
C=CCc1cc(F)c(S(=O)(=O)N2CCN(S(=O)(=O)c3ccc4c(c3)OCCO4)CC2)cc1F	·	·	-9.6%	·	·	·
COc1cc(OC)cc(C(=O)NCCN2CCOCC2)c1	1.4%	?	10µM*	7.3	50.1µM*	?
C=CSc1sc(Cl)c(N2CCOCC2)c1[N+](=O)[O-]	-21.0%	50.1µM*	50.1µM*	0.4	14.1µM*	3.0%
N#Cc1c(-c2ccccc2)[nH]c(=O)[nH]c1=O	-10.5%	29.0%	-6.5%	-91.8*	5.9%	-2.5%
Cc1ccc(NC(=O)Cc2n[nH]c(=S)n2C)cc1	·	30.7%	8.91µM*	0.9	-24.2%	7.6%
COc1ccc(-n2c(=S)[nH]c3cc(C(=O)N4CCN(c5ccccc5)CC4)ccc3c2=O)cc1	·	37.6%	-6.4%	4.8	-10.5%	·
COc1ccc([C@]23Cc4cc(OC)c(OC)cc4C(O2)c2c(cc(C)n(Cc4ccccc4)c2=O)O3)cc1	·	·	·	·	11.2µM*	·
C[C@H](CO)N1C[C@H](C)[C@H](CN(C)S(=O)(=O)c2cccs2)OCc2cnnn2CCCC1=O	·	·	·	0.8	·	·
O=C(CNC(=O)C1COc2ccccc2O1)N/N=C\c1cccc(O)c1 (stereo unspecified)	7.3%	8.3%	-8.8%	4.1	11.4%	-4.9%
Cc1cc(C)c(N)c(C(=O)O)c1	·	41.1%	-10.6%	-0.3	0.2%	?
COc1ccc(/C=c2\sc3nc(-c4ccccc4)c(-c4ccccc4)n3c2=O)cc1OC	-13.5%	12.9%	-34.2%[11.4 µM]	-17.6	?	?
COc1cc(NC(=O)COCc2cc(-c3ccc4c(c3)OCO4)on2)c(OC)cc1Cl	·	12.5%	-16.2%	·	2.0%	·
CN1C(=S)SC(C)(NO)C1(C)C (stereo unspecified)	4.5%[11.4 µM]	?	22.4µM*	·	?	-2.4%
Cc1cc(C)c(NC(=O)Cn2nc3c(cc2=O)CCCC3)c(C)c1	·	29.3%[57 µM]	-1.0%	·	0.3%	·
COc1ccc(NC(=O)C(c2ccc(OC)cc2)N(Cc2ccco2)C(=O)CC2NC(=O)NC2=O)cc1 (stereo unspecified)	·	10.4%	-11.9%	-0.2	?	-1.9%

High-throughput results as filed in PubChem BioAssay.
